# About 4,200 (4.2%) of roughly 100,000 compounds were called active. Shown is part of a subset that was picked to be rich in actives. Unmarked numbers belong to inactive results.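 The calls were made as follows: active = single-dose well whose peak fluorescence ratio is a statistical outlier from its plate by either plate-standardised score or position-corrected B-score; inactive = the rest.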
# Biological target: Voltage-dependent T-type calcium channel subunit alpha-1H (Homo sapiens) (UniProt O95180)
# Sequence (O95180 whole entry, looked up): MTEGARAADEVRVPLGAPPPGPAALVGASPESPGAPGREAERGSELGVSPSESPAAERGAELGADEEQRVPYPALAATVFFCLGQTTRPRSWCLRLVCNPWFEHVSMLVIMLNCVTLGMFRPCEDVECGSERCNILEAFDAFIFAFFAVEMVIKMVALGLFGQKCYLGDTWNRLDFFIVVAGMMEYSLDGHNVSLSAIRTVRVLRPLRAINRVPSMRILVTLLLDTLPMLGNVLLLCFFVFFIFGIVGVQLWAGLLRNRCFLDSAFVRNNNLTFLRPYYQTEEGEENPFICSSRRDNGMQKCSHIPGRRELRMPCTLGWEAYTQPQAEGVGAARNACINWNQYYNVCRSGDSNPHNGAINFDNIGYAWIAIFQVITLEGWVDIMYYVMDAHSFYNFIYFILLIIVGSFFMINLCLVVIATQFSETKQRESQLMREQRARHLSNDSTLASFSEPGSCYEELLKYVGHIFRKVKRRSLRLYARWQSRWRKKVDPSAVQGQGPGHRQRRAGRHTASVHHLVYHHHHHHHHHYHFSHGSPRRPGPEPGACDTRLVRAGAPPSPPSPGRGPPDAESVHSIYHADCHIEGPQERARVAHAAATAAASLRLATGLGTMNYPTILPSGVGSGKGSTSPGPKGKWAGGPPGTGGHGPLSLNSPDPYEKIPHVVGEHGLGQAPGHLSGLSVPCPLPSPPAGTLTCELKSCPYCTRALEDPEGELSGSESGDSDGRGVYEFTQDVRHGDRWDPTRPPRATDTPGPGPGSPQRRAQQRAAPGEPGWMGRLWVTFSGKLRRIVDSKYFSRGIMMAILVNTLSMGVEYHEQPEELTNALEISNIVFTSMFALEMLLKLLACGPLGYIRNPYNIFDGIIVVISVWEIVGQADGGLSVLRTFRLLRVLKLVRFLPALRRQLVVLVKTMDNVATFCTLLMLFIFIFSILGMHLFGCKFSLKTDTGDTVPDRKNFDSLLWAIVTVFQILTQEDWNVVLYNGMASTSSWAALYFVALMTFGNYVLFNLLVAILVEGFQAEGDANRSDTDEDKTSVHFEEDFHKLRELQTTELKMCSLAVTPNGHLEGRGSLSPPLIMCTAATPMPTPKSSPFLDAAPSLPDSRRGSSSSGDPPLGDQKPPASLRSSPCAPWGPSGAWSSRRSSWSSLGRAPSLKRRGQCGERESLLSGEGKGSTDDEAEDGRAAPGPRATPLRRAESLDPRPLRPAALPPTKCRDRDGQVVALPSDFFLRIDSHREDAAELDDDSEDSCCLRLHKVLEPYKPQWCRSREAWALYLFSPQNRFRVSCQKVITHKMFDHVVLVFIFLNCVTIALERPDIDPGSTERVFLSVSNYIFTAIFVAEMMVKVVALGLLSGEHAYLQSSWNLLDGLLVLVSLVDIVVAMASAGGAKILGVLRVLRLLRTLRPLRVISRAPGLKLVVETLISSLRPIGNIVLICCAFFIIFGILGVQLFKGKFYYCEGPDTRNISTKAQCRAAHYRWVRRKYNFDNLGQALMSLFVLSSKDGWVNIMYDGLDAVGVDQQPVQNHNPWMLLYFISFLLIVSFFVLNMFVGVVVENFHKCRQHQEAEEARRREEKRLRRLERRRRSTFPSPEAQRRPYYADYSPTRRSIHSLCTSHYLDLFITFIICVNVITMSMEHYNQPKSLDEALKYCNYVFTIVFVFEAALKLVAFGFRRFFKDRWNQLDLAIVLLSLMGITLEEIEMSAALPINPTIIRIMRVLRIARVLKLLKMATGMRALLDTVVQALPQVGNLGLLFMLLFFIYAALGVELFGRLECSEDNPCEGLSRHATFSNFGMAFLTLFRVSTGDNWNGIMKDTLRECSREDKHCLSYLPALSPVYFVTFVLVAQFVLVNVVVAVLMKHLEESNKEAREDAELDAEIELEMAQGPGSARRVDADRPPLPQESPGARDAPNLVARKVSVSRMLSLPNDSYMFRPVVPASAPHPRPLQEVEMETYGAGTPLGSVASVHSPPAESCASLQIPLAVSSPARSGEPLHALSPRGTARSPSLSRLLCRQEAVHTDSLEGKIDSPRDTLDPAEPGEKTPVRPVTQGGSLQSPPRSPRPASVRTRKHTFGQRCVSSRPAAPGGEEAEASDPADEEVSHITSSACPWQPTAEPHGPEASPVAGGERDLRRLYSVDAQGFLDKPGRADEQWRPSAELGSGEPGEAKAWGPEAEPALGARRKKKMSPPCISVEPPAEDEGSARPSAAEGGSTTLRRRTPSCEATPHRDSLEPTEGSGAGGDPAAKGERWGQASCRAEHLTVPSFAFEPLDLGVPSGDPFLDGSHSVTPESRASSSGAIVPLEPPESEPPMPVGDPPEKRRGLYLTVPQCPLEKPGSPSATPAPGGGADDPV
# Assay: Cav3.2 calcium influx blockers – cell-based, Fluo-4 calcium fluorescence, FDSS, MLSMR library, primary screen (AID 449739)
# Conditions: Cav3.2-expressing cells, at 10 µM, hits give low values
row,Structure (SMILES),B-score
1,COC(=O)C1=C(c2cc3ccccc3s2)C[C@@H]2CC[C@H]1N2C(=O)NCc1cccc2ccccc12,-4.11 (active)
2,C[C@@]1([C@@H](NP(=O)(c2ccccc2)c2ccccc2)c2ccccc2)C[C@H]1CCO,-0.319
3,COC(=O)C1=C(c2cc3ccccc3s2)C[C@@H]2CC[C@H]1N2C(=O)NCCO,0.584
4,COC(=O)C1=C(c2cc3ccccc3s2)C[C@@H]2CC[C@H]1N2C(=O)NC(C)C,0.726
5,C[N+]1(C)CCOC(O)(c2ccc(-c3ccc(C4(O)C[N+](C)(C)CCO4)cc3)cc2)C1 (stereo not given),0.445
6,COC(=O)C1=C(c2cc3ccccc3o2)C[C@@H]2CC[C@H]1N2C(=O)NC1CCCCC1,-0.929
7,CNCC(O)c1cc(F)c(OCc2ccccc2)c(OCc2ccccc2)c1F (stereo not given),-0.0158
8,CCOC(=O)c1c(N)n(Cc2ccccc2)c2nc3ccccc3nc12,-0.856
9,CCCCn1c(O)c(C(CC)=NCc2ccco2)c(=O)[nH]c1=O,-0.626
10,CC(C)(C)c1ccc(CN2C(=O)CN=C(c3ccccc3)c3ccccc32)cc1,-5.08 (active)
11,O=C(COc1ccc2ccccc2c1)N1CCN(Cc2ccncc2)CC1,0.31
12,CCCCCn1c(=O)c(C(=O)NCc2ccccn2)c(O)c2ccccc21,-1.65
13,CCCC[N+]1(C)C2CC(OC(=O)C(CO)c3ccccc3)CC1C1OC12 (stereo not given),-0.292
14,CCOC(=O)c1c(N)n(CCN2CCOCC2)c2nc3ccccc3nc12,0.618
15,COc1ccc2c(c1)[C@]13CCCCC1C(C2)N(C)CC3 (stereo not given in full),1.06
16,COc1ccc2c(c1O)-c1cccc3c1[C@@H](C2)N(C)CC3,-2.61
17,C=CC12CN(C)[C@@H]3C4CO[C@H](C[C@H]41)[C@]1(C(=O)Nc4ccccc41)[C@@H]32 (stereo not given in full),-0.174
18,CN(C)C(=O)NC(O)C(Cl)(Cl)Cl (stereo not given),-0.859
19,COc1cc(Cn2c(N)c(C(=O)NCc3ccco3)c3nc4ccccc4nc32)cc(OC)c1OC,-1.47 (active)
20,CC[C@H]1CC2CN3CCc4c([nH]c5ccccc45)C(C(=O)OC)(C2)C13 (stereo not given in full),-1.28
21,Cc1ccc(N(C)C(=O)Oc2cccc3ccc(C)nc23)cc1,-6.07 (active)
22,CC1C2Cn3c(nc4ccccc43)C1N(C)O2 (stereo not given),0.301
23,COC(=O)C1=C(c2ccccc2)C[C@@H]2CC[C@H]1N2C(=O)N1CCCCC1,0.364
24,CCCCCn1c(=O)c(C(=O)Nc2c(C)n(C)n(-c3ccccc3)c2=O)c(O)c2ccccc21,-7.21 (active)
25,NCC(O)c1ccc(O)cc1 (stereo not given),1.98
26,CCC(=NCCCO)c1c(O)n(-c2ccc(OC)cc2)c(=O)[nH]c1=O,-0.0478
27,CC(C)(C)[C@]1(O)C[C@@H]2OC(=O)C[C@@]23C(=O)O[C@@H]2OC(=O)[C@H](O)[C@]213,0.0998
28,COc1c(O)ccc2c1-c1c3c(cc4c1C(C2)N(C)CC4)OCO3 (stereo not given),0.137
29,CCCCCCN=C(CC)c1c(O)n(CCCC)c(=O)[nH]c1=O,-6.91 (active)
30,COC(=O)C1=C(c2ccccc2)C[C@@H]2CC[C@H]1N2C(=O)NCc1ccco1,0.641

# — PubChem BioAssay AID449739 (Vanderbilt High Throughput Screening Facility, 2010)
